Measurements from PubChem BioAssay AID1021 (Emory University Molecular Libraries Screening Center, 2008).
Out of some 220,000 compounds screened, about 2,100 (0.95%) were called active. Only a selection was taken, and actives are over-represented in it overall. Values without a mark were called inactive.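 How the source made its calls: active means compounds that cut the binding signal by more than half at the single screening dose; inactive means the rest.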

The compounds below were run against Induced myeloid leukemia cell differentiation protein Mcl-1 (Homo sapiens) (UniProt Q07820) (assay: Mcl-1/Bid binding inhibitors, primary screen, biochemical, TR-FRET, 1536-well (AID 1021;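 further: His-tagged Mcl-1 with europium anti-His antibody binding Bid BH3 peptide; 0% = Mcl-1 plus peptide wells and 100% = peptide-only wells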)). Settings: TR-FRET Mcl-1/Bid-Dy647 peptide binding, at 21.7 µM, active compounds read high.
Chain of Induced myeloid leukemia cell differentiation protein Mcl-1 (Homo sapiens) (Q07820 whole entry, looked up): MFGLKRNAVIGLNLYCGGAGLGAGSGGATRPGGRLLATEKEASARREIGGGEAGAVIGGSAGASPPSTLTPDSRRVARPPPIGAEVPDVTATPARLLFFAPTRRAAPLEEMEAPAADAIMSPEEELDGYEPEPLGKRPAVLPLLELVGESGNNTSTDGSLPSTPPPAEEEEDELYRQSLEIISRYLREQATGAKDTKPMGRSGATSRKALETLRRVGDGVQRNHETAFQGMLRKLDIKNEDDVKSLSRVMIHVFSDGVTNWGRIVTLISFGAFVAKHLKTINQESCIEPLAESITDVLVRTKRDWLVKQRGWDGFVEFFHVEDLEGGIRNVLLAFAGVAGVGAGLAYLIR
COC(=O)c1c(C(=O)OC)c2n(c1C)CCS2 showed an inhibition of -18.6%.
For Cc1ccc(C(CC(=O)O)Nc2nc(N3CCCCC3)nc(N3CCCCC3)n2)cc1 (stereo unspecified), the inhibition was 50.7% (active).
NC1=NC[C@@H](Cc2ccc(O)cc2)N1CC1CCCCC1 was tested, and the inhibition was -44.1%.
In the case of C=CCN(c1ccccc1C(=O)NCC(=O)OCC)S(=O)(=O)c1ccc(C)cc1, the inhibition is reported as -11.3%.
COc1cc(C(=S)N2CCOCC2)ccc1O was tested, and the inhibition was -30.2%.
Cc1cccn2c(CN(C)C3CCCc4ccccc43)c(C(=O)N3CCOCC3)nc12 (stereo unspecified) was tested, and the inhibition was 54.6% (active).
For COc1ccc(OC)c(C2N(c3ccccn3)C(=O)C3CCCN32)c1 (stereo unspecified), the inhibition was 51.8% (active).
Work on N#CCCCn1c(O)c(N=NC(=O)C(O)c2ccccc2)c2ccccc21 (stereo unspecified) yielded an inhibition of -13.3%.
With c1ccc(CSc2nnc(-c3ccco3)c(-c3ccco3)n2)cc1 the inhibition was 91.7% (active).
Compound COc1cc(CNC2CCCCC2)c(Br)cc1OC1CCCC1 has an inhibition of -29.9%.
CCOC(=O)c1cn(CC)c2cc(F)c(F)cc2c1=O was tested, and the inhibition was -8.08%.
For O=c1[nH]nc(SCCS(=O)(=O)c2ccc(F)cc2)n1-c1ccccc1C(F)(F)F, the inhibition was -37.5%.
For c1ccc2sc(NN=C3CCCC3)nc2c1, the inhibition was -7.33%.
COc1cccc(/C=N\NC(=O)C2=NNC(=O)C2C)c1O (stereo unspecified) gave an inhibition of -128%.
In the case of COc1ccc2c(c1)C(C)=CC(C)(C)N2C(=O)CNCc1ccc2c(c1)OCO2, the inhibition is reported as 62% (active).
In the case of Cc1ccc(-c2nn(-c3cccc(F)c3)cc2CNCCc2ccncc2)o1, the inhibition is reported as -20.2%.
With O=C(Nc1ccc(Cl)cc1)N1CCc2[nH]c3ccccc3c2C1 the inhibition was 83.8% (active).
CCN(CC)S(=O)(=O)c1ccc(N2CCCC2)c(NS(=O)(=O)c2cccs2)c1 was tested, and the inhibition was -28.4%.
In the case of CCc1cc2c(SCC(=O)Nc3ncc(Cl)c(C)c3Cl)ncnc2s1, the inhibition is reported as -33.7%.
For C#CCOCCOCCOCCNc1nc(N2CCN(C(=O)[C@H](Cc3ccc(O)cc3)n3cc(C(N)CC(C)C)nn3)CC2)nc(N2CCN(C(=O)[C@H](CCC(=O)O)n3cc(C(N)[C@H](C)CC)nn3)CC2)n1 (stereo partly specified), the inhibition was 2.45%.
For CS(=O)(=O)N(CC(=O)NC1CCCC1)Cc1ccc(F)cc1, the inhibition was -0.58%.
With O=c1cc(CCl)nc2scc(-c3ccccc3)n12 the inhibition was -18.4%.
Work on O=C(CN1CCN(c2ccc(O)cc2)CC1)Nc1cc(S(=O)(=O)N2CCOCC2)ccc1Cl yielded an inhibition of -49.6%.
With COc1ccc(C(=O)NCC(=O)N/N=C/c2ccc([N+](=O)[O-])o2)cc1OC the inhibition was -51.1%.
With CCOC(=O)Nc1ccc(NC(=O)OCC)cc1 the inhibition was -26.4%.
O=S(=O)(c1ccc(-c2ccccc2)cc1)N1CCCC1 showed an inhibition of -19.2%.
